Bioassay records deposited in PubChem BioAssay by several laboratories.
Most compounds without a hit are left out; they make up all but 4.1% or so of the library.
CSC inhib: cancer stem cell viability inhibitors, primary screen, luminescence. inhibition, % at 7.5 µM. cancer stem cell-like cells viability. AID 2717, 2010. 300,000 tested, 1.1% active; in the data active = inhibition above about 75%; tested in HMLE shEcad cells
A1 inh: caspase 3/7 activation in MEF A1-2A-BIM cells, primary screen, A1 inhibitor project, cell-based, luminescence, HTS. Caspase-Glo 3/7 luminescence, 3 h; percent of clofoctol response, vehicle zero. caspase activation, % (test concentration not listed). 330,000 tested, 0.066% active. AID 2462, 2010;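 active = over half of replicate activation scores above 10%, or exactly half above 10 with the replicate mean above 10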
Mdm2 MdmX PPI: inhibitors of human Mdm2-MdmX association, primary screen, cell-based, luminescence, split luciferase, SaOS-2, uHTS. inhibition, % at 8 µM. Protein Mdm4 (Homo sapiens) + E3 ubiquitin-protein ligase Mdm2 (Homo sapiens), …. 330,000 tested, 3% active. SaOS-2 split-luciferase Mdm2/MdmX complementation;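 active = inhibition of at least 50% at 8 µM in the primary screen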
Target sequence (O15151 whole entry, looked up): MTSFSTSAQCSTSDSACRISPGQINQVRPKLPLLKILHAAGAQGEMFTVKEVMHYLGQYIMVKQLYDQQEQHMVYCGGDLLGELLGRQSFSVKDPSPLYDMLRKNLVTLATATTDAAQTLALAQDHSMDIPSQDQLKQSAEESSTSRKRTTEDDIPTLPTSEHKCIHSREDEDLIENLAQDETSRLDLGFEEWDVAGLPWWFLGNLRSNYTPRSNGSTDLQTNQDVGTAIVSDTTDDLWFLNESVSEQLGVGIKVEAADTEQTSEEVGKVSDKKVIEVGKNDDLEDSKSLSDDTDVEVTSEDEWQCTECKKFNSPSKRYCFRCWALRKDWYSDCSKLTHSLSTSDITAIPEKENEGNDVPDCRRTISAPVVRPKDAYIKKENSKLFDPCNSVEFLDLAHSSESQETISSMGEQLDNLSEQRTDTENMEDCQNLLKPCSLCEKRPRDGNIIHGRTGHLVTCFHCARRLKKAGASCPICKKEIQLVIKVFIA
Target sequence (Q00987 whole entry, looked up): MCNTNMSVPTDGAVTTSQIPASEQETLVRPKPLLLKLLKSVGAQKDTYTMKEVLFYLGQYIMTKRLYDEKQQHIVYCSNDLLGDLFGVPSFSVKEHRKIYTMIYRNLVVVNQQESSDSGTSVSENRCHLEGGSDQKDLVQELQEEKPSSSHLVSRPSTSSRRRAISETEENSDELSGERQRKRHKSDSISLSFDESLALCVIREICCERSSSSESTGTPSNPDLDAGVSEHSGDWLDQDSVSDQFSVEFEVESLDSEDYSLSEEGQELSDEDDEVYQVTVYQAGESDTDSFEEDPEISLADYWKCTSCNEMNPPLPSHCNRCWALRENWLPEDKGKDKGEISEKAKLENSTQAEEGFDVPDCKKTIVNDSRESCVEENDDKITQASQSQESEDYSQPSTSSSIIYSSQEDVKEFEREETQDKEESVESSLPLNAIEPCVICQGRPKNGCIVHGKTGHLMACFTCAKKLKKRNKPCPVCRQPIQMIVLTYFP
Beta cell apopt: inhibitors of cytokine-induced beta cell apoptosis, primary screen, luminescence | AID 435005, 2010 | INS-1E cytokine-induced death, ATP luminescence, 48 h; percent of positive-control rescue, neutral wells zero | protection from apoptosis, % (test concentration not listed) | 300,000 tested, 0.8% active;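 active = Every replicate reaches about 75%, or at least half do and their mean reaches it too, limit read from the data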;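 note: 0% = cytokine-treated negative control wells and 100% = positive control rescue; higher means more ATP so stronger rescue from cytokine killing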
aSyn UTR inh: MLPCN primary screen, SNCA 5' untranslated region; alpha-synuclein 5'UTR reporter, inhibitor activity; inhibition, % (tested at 7.5 µM); 300,000 tested, 0.82% active; AID 1813, 2009; in the data active = inhibition above about 60%;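 note: H4 neuroglioblastoma cells stably carrying SNCA 5'UTR luciferase fusion; 0% = DMSO wells and 100% = positive control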
Mdm2 MdmX conf: Mdm2-MdmX complex disruptors, retested hits, confirmation, luminescence, single concentration; shares compounds with Mdm2 MdmX PPI; Mdm2-MdmX binding, luminescent assay; inhibition, % at 8 µM; 10,000 tested, 55% active; in the data active = inhibition above about 40%
Full FLuc ctr: full-length luciferase signal inhibition, confirmation, counter-screen for Mdm2/MdmX interaction inhibitor project, cell-based, single concentration, SaOS-2 | shares compounds with Mdm2 MdmX PPI | inhibition, % at 8 µM | 6,200 tested, 77% active | SaOS-2 full-length luciferase counterscreen, luminescence;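 active = mean inhibition at 8 µM reaching about 37%, which flags the compound as non-specific, limit read from the data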;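 note: p53-null SaOS-2 cells with luciferase driven by a doxycycline-inducible promoter; compound on cells about two nights before reading with doxycycline added after day one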
The depositor's hits bear a star; ? = inconclusive; / = no result shown.

SMILES	CSC inhib	A1 inh	Mdm2 MdmX PPI	Beta cell apopt	aSyn UTR inh	Mdm2 MdmX conf	others
COc1ccc(-n2ccnc(SCC(=O)NCc3ccc(C)cc3)c2=O)cc1Cl	3.4	-0.4	7.6	-17.9	-19.6	/
Clc1ccc(NCc2ccsc2)cc1	27.7	0.9	1.8	/	-44.6	/
O=C(Cc1ccc(N2CCNC2=O)cc1)N1CCCC(Nc2cccc(F)c2)C1 (stereo not drawn)	61.6	-0.1	59.7*	21.7	63.8*	59.5*	Full FLuc ctr=62.0*
CCCc1cc(=O)[nH]c(Nc2ccc(N3CCCCC3)cc2)n1	-0.1	-0.2	1.5	15.0	28.1	/
CCOC(=O)c1c(NC(=O)COC(=O)c2ccccn2)sc(C)c1C	/	-1.3	16.7	-3.2	/	/
COc1ccc(NC(=O)CN2CCN(C3c4ccccc4-c4ccccc43)CC2)c(OC)c1	26.9	-0.4	94.4*	9.9	33.8	20.7
COc1cccc(C2=NCCc3cc4c(cc32)OCO4)c1OC	-12.4	0.7	17.5	-0.7	10.8	/
CCCCOC(=O)Cn1c2ccc(OC)cc2c2nc3ccccc3nc21	0.1	-0.7	74.5*	0.3	4.0	19.8
O=c1c2c(nc3c(-c4cccc5ccccc45)c[nH]n13)CCC2	1.3	0.3	17.3	-6.4	-16.8	/
COc1ccc(-n2nc(C(=O)NCC(=O)Nc3cc(OC)c(OC)c(OC)c3)c3ccccc3c2=O)cc1OC	20.3	-2.9	69.7*	-4.5	11.9	66.5*	Full FLuc ctr=68.1*
COc1ccc(CN2CCc3c([nH]c4ccccc34)C2)c(OC)c1C	23.9	-0.6	-0.3	-6.4	11.7	/
CC(C)N(C(=O)CN1C(=O)NC(c2ccccc2)(c2ccccc2)C1=O)C(C)C	-8.2	0.4	-11.3	3.9	-15.2	/
Cc1ccc(C(=O)c2oc3ccccc3c2NC(=O)c2cc(-c3cc(C)ccc3O)n[nH]2)cc1	5.9	-0.8	77.6*	24.2	-30.4	31.9	Full FLuc ctr=72.3*
COCC1CCCCC1OS(N)(=O)=O (stereo not drawn)	-6.2	1.0	33.3	-3.9	-0.1	/
COC(=O)[C@]1(Cc2ccccc2)N[C@H](c2ccc(-c3ccccc3)cc2)[C@@H]2C(=O)N(C)C(=O)[C@@H]21	25.8	1.5	30.0	-0.9	36.3	/
CC(=O)C1=C(C)NC(SCC(=O)c2ccc(Cl)cc2)=C(C#N)C1c1ccco1 (stereo not drawn)	2.7	0.0	-19.9	/	-16.2	/
O=C(c1cccc([N+](=O)[O-])c1)N1CCCC(C(=O)N2CCc3ccccc3C2)C1 (stereo not drawn)	-6.8	-0.6	10.9	-1.2	-5.2	/
CCOC(=O)C1=C(C)NC(C)=C(C(=O)OC)C1c1cccc([N+](=O)[O-])c1 (stereo not drawn)	6.2	0.1	29.7	-5.6	13.6	/
C(=N\Nc1nc(Nc2ccccc2)nc(N2CCOCC2)n1)/c1c[nH]c2ccccc12	31.9	0.0	51.6*	/	4.1	34.4
N#CC1=C(N)Oc2cc(N)ccc2C1c1ccc(Cl)cc1 (stereo not drawn)	4.4	0.6	3.2	-0.4	10.4	/
Cc1onc(-c2ccccc2)c1C(=O)Nc1nnc(C(C)C)s1	-3.8	0.0	16.7	-1.8	-1.0	/
CCc1ccccc1NC(=S)/N=C(\N)Nc1nc(C)c2cc(C)ccc2n1	-26.0	-0.4	66.7*	3.1	41.7	51.6*	Full FLuc ctr=69.7*
CC1CCN(c2nc(CN3CCCCC3)nc3scc(-c4ccccc4)c23)CC1	63.9	0.1	56.8*	36.5	-9.1	20.1
COC(=O)Nc1nc(-c2ccccc2)c(C(=O)c2ccc(Cl)cc2)s1	56.8	0.9	60.8*	26.1	94.4*	54.5*	Full FLuc ctr=87.8*
Cc1cccc(Cn2cc(/C=C/[N+](=O)[O-])c3ccccc32)c1	108.6*	0.8	57.5*	-0.5	33.7	15.4
SMILES	CSC inhib	A1 inh	Mdm2 MdmX PPI	Beta cell apopt	aSyn UTR inh	Mdm2 MdmX conf	others
Nc1c(C(=O)NC2CCCC2)c2nc3ccccc3nc2n1/N=C/c1ccco1	-1.6	-0.1	72.8*	-8.3	-3.6	9.2
Cc1nc2ccc(NC(=O)CCC3CCCC3)cc2s1	-11.3	-0.4	-46.7	/	-143.5	/
c1ccc(CN2CCN(c3ncccn3)CC2)cc1	-8.7	-0.4	-16.6	2.1	-14.2	/
COCCN(C(=O)COC(=O)/C=C/c1nc2ccccc2s1)c1c(N)n(Cc2ccccc2)c(=O)[nH]c1=O	13.8	-1.1	64.0*	-18.9	-19.9	38.6
Cc1cc(OCC(=O)N2CCC(C(N)=O)CC2)c2c(C)cc(=O)oc2c1	-1.8	0.6	-10.7	3.1	23.1	/
C=C(C)COc1ccc(-c2[nH]ncc2-c2ccc(OC)cc2)c(O)c1	?	0.3	62.6*	-8.7	7.3	65.1*	Full FLuc ctr=28.9
CC1(C)CC(=O)C2=C(C1)OC1=C(C(=O)CC(C)(C)C1)C2c1ccc(O)c([N+](=O)[O-])c1	-1.3	-1.0	13.3	-4.6	13.5	/
Cc1cccc(NC(=O)c2ccc(C)c(S(=O)(=O)N3CCCCC3)c2)n1	-13.2	-2.1	1.8	-2.1	-116.2	/
CCOC(=O)c1sc(NC(=O)CSc2n[nH]c(-c3ccccc3)n2)c(C#N)c1C	44.3	-3.1	44.1	/	-3.7	/
Nc1nonc1C(=O)NCCNCc1ccccc1OCc1ccccc1F	/	-0.5	56.3*	3.1	-11.4	10.9
O=C(c1ccc(Cl)c([N+](=O)[O-])c1)N(Cc1ccco1)C1CCS(=O)(=O)C1 (stereo not drawn)	-14.0	0.6	12.7	2.0	-8.4	/
COc1cc(/C=C/C(=O)c2ccc(NS(=O)(=O)c3ccc(C)cc3)cc2)ccc1OC(F)F	-7.2	0.9	92.2*	/	-46.1	42.4*	Full FLuc ctr=61.8*
O=C(Nc1ccc(N2CCOCC2)cc1)c1cnccn1	-9.4	-0.7	53.8*	/	66.6*	32.2
Cc1ccc(C(=O)O/N=C(\N)c2ccccn2)cc1C	-0.8	-8.6	81.7*	6.0	45.8	70.0*	Full FLuc ctr=63.9*
Nc1c(C(=O)Nc2nc3ccccc3s2)sc2nc(-c3cccs3)ccc12	22.1	-1.4	86.8*	-10.3	105.7*	-45.5
Nc1c2nc(-c3ccccc3)[nH]c(=O)c2nc(=O)n1-c1ccccc1	-0.3	0.9	62.7*	4.5	36.2	11.6
Fc1cccc(NC(=S)NCc2ccc(Cl)cc2)c1	6.5	1.2	-43.2	/	15.3	/
COc1ccc(C=O)cc1COc1ccc2c(c1)OCO2	/	/	18.8	/	/	/
CCCCN(CC)C(=O)CSc1nc2n[nH]c(C)c2c(=N)n1-c1cccc(C)c1	6.1	2.3	25.4	12.4	38.8	/
